# Assay results taken from PubChem BioAssay AID1479 (National Center for Advancing Translational Sciences (NCATS), 2009).
# The whole screen tested about 280,000 compounds, of which about 820 (0.29%) were called active. About 1% were inconclusive and are not listed. Calls come from the whole dose curve; as a rule, active = well fitted curve in either direction with a large enough effect; inconclusive = small, poorly fitted or top-dose-only effect; inactive = flat fitted curve, though single readings scatter. Shown is part of a subset that was picked to be rich in actives.
# Test: Total Fluorescence Counterscreen for Inhibitors of the Interaction of Thyroid Hormone Receptor and Steroid Receptor Coregulator 2
# Conditions: TRb/SRC2 Texas Red total fluorescence interference; series mostly up to 106 µM; fluorescence change, negative = quenching: at the top concentration
# Summary of the method: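 Human TRβ ligand-binding domain (0.6 uM) and Texas Red SRC2 peptide (20 nM) in Tris buffer with 1 uM T3 and 5% DMSO were incubated with pinned compound for 5 hr at ambient temperature. Total fluorescence was computed as S + 2P (555/632 nm).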
# % is set by controls: 0 for no effect and ±100 for the full control effect; potency is the fitted concentration of half-maximal effect; tags give direction and shape of the fitted curve or compound fluorescence and quenching.
SMILES,"fluorescence change, negative = quenching",Potency
CCc1ccccc1NC(=O)CSc1nc(C)c(C(=O)Nc2ccccc2)c(-c2ccc(Cl)cc2)c1C#N,1.72% (inactive),–
Cc1ccc(C)c(N2CCN(C(c3ccccc3)c3nnc(-c4ccccc4)o3)CC2)c1 (stereo unspecified),0.0308% (inactive),–
CC(C)CC(=O)NCC(c1ccc2c(c1)OCO2)N1CCN(c2ccc(F)cc2)CC1 (stereo unspecified),-0.0801% (inactive),–
Cc1c2cnn(-c3ccccc3)c(=O)c2c(C)n1C(C)C(=O)Nc1ccc(Br)cc1F (stereo unspecified),-3% (inactive),–
CCn1c2ccccc2c2cc(NC(=O)COc3ccc(C)cc3C)ccc21,-2.08% (inactive),–
CSc1ccccc1NC(=O)CCS(=O)(=O)c1nc(-c2cccs2)cc(C(F)(F)F)n1,-0.205% (inactive),–
CCN(CC)S(=O)(=O)c1ccc2c(c1)nc(CN(C)C(=O)Nc1ccc(Cl)cc1)n2C,0.355% (inactive),–
CCOc1ccc(N2CC(C)Cn3c2nc2c3c(=O)n(Cc3c(F)cccc3Cl)c(=O)n2C)cc1 (stereo unspecified),-2.1% (inactive),–
CCOC(=O)c1ccc(NC(=O)CCn2c(=O)oc3ccccc32)cc1,–,501 µM [quencher] (active)
O=C(Cn1c(=O)nc(-c2ccccc2)c2cc(Cl)ccc21)NCc1ccc(Cl)cc1,-1.77% (inactive),–
CCOCCCNC(=O)c1c(NC(=O)c2nc(SC)ncc2Cl)sc2c1CCCC2,8.52% (inactive),–
O=C(Nc1cc(C(F)(F)F)ccc1Cl)c1ccc2c(c1)CCN2S(=O)(=O)c1ccccc1,1.06% (inactive),–
O=C(CC1N=C2c3ccccc3N=C(SCc3cccc(Cl)c3)N2C1=O)NCc1ccc2c(c1)OCO2 (stereo unspecified),-0.205% (inactive),–
CCCN(CCC)CCNC(=O)c1ccc2c(c1)NC(=O)C(CS(=O)(=O)Cc1cccc(Br)c1)N2 (stereo unspecified),-0.748% (inactive),–
CN(Cc1ccccc1)C(=O)CCS(=O)(=O)c1cc(Br)cc2c1N(C(=O)C1CC1)CC2,-2.08% (inactive),–
CC(=O)c1cccc(Nc2ccc3cc(S(=O)(=O)N4CCC(C)CC4)ccc3n2)c1,-2.64% (inactive),–
Cc1[nH]c2ccccc2c1C(c1ccccc1)c1cccs1 (stereo unspecified),-25.5% (inactive),–
CN1c2ccc(Cl)cc2-c2nc(SCC(=O)Nc3cc(F)ccc3F)ncc2S1(=O)=O,0.99% (inactive),–
CCc1cccc(C)c1Nc1c(-c2ccc(N(C)C)cc2)nc2ncccn12,1.78% (inactive),–
COc1cccc(NC(=O)C2CCN(c3cc(C)nc4c(-c5ccc(Cl)cc5)c(C)nn34)CC2)c1,–,89.1 µM [quencher] (active)
COc1cccc(-c2nc(S(=O)(=O)c3ccc(C)cc3)c(NCc3ccccc3)o2)c1,-2.77% (inactive),–
COc1ccc(CNC(=O)Cc2coc3ccc(C(C)C)cc23)cc1,-20.8% (inactive),–

SMILES,"fluorescence change, negative = quenching",Potency
CC1(C)C(=O)N(Br)C(=O)N1Br,0.683% [at 201 µM] (inactive),–
COc1cc(NC(=O)c2cc(C3CC3)nc3c2c(C)nn3-c2ccccc2)cc(OC)c1,-0.897% (inactive),–
COc1cc2ccccc2cc1C(=O)Nc1cccc(-c2nc3ccccc3o2)c1,0.567% (inactive),–
Fc1ccc(CN2CCc3nc(Nc4ccccc4)ncc3C2)cc1F,-1.99% (inactive),–
O=C(CCSCc1ccccc1F)N1CCN(c2ccc(Cl)cc2)CC1,-2.62% (inactive),–
COc1ccc(OC)c(CN2C(=O)CCC2(C)C(=O)NC2CCCCCC2)c1 (stereo unspecified),-0.653% (inactive),–
CCC(=O)Nc1cccc(C(=O)OCc2cc(=O)n3nc(CC)sc3n2)c1,-0.224% (inactive),–
CC1CCCN(c2nc3c(S(=O)(=O)c4ccc(C(C)C)cc4)nnn3c3ccsc23)C1 (stereo unspecified),-1.97% (inactive),–
CC1CCN(S(=O)(=O)c2ccc3c(c2)N(CC(=O)NCc2ccccc2Cl)C(=O)CO3)CC1,-0.255% (inactive),–
COc1c(O)c2c(=O)cc(OC)c3c4c(OC)cc(=O)c5c(O)c(OC)c6c(c(c1C[C@@](C)(O)[C@H]6C(C)=O)c23)c54,–,44.7 µM [fluorescent] (active)
Cc1ccccc1CNC(=O)C1CCCN(S(=O)(=O)N(C)c2ccc(F)cc2)C1 (stereo unspecified),-1.26% (inactive),–
O=C(CN1CCSc2ccccc21)N1CCN(c2ccccc2)CC1,-0.0734% (inactive),–
CCn1c(=O)cc(OCC(=O)Nc2cc(Cl)c(OC)cc2OC)c2ccccc21,-3.2% (inactive),–
Cc1ccc(-c2noc(CSc3nnc(-c4ccc(Cl)cc4)n3C)n2)cc1,6.15% (inactive),–
O=C(Nc1ccc2nccnc2c1)c1ccco1,-2.35% (inactive),–
N#C/C(=C/c1ccc(N2CCCCC2)o1)C(=O)NCCc1c[nH]c2ccccc12,-0.527% (inactive),–
CCCCNC(=O)CCNC(=O)c1ccc(C(C)(C)C)cc1,-2.87% (inactive),–
COc1cccc(CN2C(=O)CCC2(C)C(=O)NC2CCCCCC2)c1 (stereo unspecified),1.09% (inactive),–
COc1ccc(S(=O)(=O)NCc2cccn2Cc2cccc(C)c2)cc1Cl,-1.88% (inactive),–
CCOc1ccc2nc(N3CCCC(C(=O)Nc4cc(C)ccc4C)C3)sc2c1 (stereo unspecified),–,20 µM [quencher] (active)
CCc1nnc2c3ccccc3nc(N3CCN(c4ccc(C)cc4C)CC3)n12,-3.56% (inactive),–
CCc1ccccc1NC(=O)Cn1c(=O)n(-c2cccc(C)c2)c(=O)c2c1c1cc(OC)ccc1n2C,-1.44% (inactive),–

SMILES,"fluorescence change, negative = quenching",Potency
COc1ccc2c(c1)C=CC1(O2)N(CCO)c2ccccc2C1(C)C (stereo unspecified),–,50.1 µM [fluorescent] (active)
COc1ccc(CNc2nc(-c3ccccc3)nn2C(=O)c2ccccc2OC)cc1,1.36% (inactive),–
COc1ccccc1NC(=O)c1cc(S(=O)(=O)NCCc2ccccc2)ccc1F,-1.18% (inactive),–
Cc1ccccc1CN1C(=O)c2ccccc2Sc2ccc(C(=O)NCCCN3CCOCC3)cc21,0.0604% (inactive),–
CCOC(=O)c1ccc(NC(=O)c2csc3c2CCCCC3)cc1,0.898% (inactive),–
CN(C)S(=O)(=O)c1cccc(NC(=S)NCc2ccc3c(c2)OCO3)c1,-3.31% (inactive),–
CCCCCCCCCCCCCCCC,-2.34% [at 201 µM] (inactive),–
COc1ccc(OC)c(NC(=O)CSC2=Nc3ccccc3C3=NC(CC(=O)NCCc4ccccc4)C(=O)N23)c1 (stereo unspecified),-2.61% (inactive),–
CCc1ccccc1N1C(=O)CN(S(=O)(=O)CC)CC1(C)C(=O)NC1CCCCC1 (stereo unspecified),–,17.8 µM [quencher] (active)
Cc1ccc(N)c(S(=O)(=O)O)c1,-6.26% [at 201 µM] (inactive),–
COc1ccc(CCN2C(=O)N(c3cccc(OC)c3)C(=O)C2CC(=O)Nc2ccccc2)cc1 (stereo unspecified),-1.82% (inactive),–
CCn1cc2nc(SCc3cccc(F)c3)n(CCc3ccccc3)c(=O)c2n1,-0.462% (inactive),–
Cc1ccc(-n2nc(C)c3c(C)cc(=O)n(CC(=O)Nc4ccc(C(C)C)cc4)c32)cc1,3.88% (inactive),–
COCCCNC(=O)c1c(NC(=O)c2cc(=O)c3cc(C)c(C)cc3o2)sc2c1CCCC2,8.54% (inactive),–
CCN(c1ccc(Cl)cc1)S(=O)(=O)c1nnc(NC(=O)c2ccco2)s1,-8.1% (inactive),–
Cn1c(=O)[nH]c(=O)c2c1nc(NCCc1ccccc1)n2Cc1ccc(F)cc1,-0.664% (inactive),–
COc1ccccc1NC(=O)c1cc(C2CC2)nc2c1c(C)nn2-c1ccc(C)cc1,-0.295% (inactive),–
COc1ccc(CCC(=O)NCc2ccc3c(c2)CCN3C(=O)c2ccc(F)cc2)cc1,-12.6% (inactive),–
O=C(Nc1nnc(S(=O)(=O)N2CCCc3ccccc32)s1)c1cccc(F)c1,-0.796% (inactive),–
O=C(NCCCN1CCN(c2cccc(Cl)c2)CC1)c1nnc(Cc2ccc(F)cc2Cl)o1,-0.155% (inactive),–
O=C(Nc1ccc(F)cc1F)c1cnn(-c2ccc(F)cc2)c1-n1cccc1,0.454% (inactive),–
O=C(NCc1cccnc1)C(=O)NCC(c1cccnc1)N1CCN(c2ccccc2)CC1 (stereo unspecified),6.49% (inactive),–

SMILES,"fluorescence change, negative = quenching",Potency
CCCNC(=O)C(CC)n1nc(CC)n2c(cc3oc(C)cc32)c1=O (stereo unspecified),–,22.4 µM [quencher] (active)
O=C(Nc1ccc2c(c1)OCCO2)c1ccc(Cl)c(S(=O)(=O)N2CCCCC2)c1,0.377% (inactive),–
CCn1cc(C(=O)N2CCN(c3cc(Cl)ccc3C)CC2)c(=O)c2cc(S(=O)(=O)N3CCCC3)ccc21,-1.15% (inactive),–
Cc1ccccc1C(=O)N(Cc1ccc(N(C)C)cc1)CC1CCCO1 (stereo unspecified),0.685% (inactive),–
CC(C)CC(=O)Nc1nnc(S(=O)(=O)N(C)c2ccc(Cl)cc2)s1,-12.2% (inactive),–
CC(=O)N(CCN(C(C)=O)C(C)=O)C(C)=O,-0.655% [at 201 µM] (inactive),–
N#C/C(=C/c1ccc(N2CCOCC2)o1)C(=O)N1CCOCC1,–,44.7 µM [fluorescent] (active)
CCOC(=O)c1ccc(CSc2nnc3cc(C)c4ccccc4n23)cc1,–,1.41 µM [quencher] (active)
COc1ccccc1N1CCN(c2ncnc3onc(-c4ccc(F)cc4)c23)CC1,-4.64% (inactive),–
CCc1cccc(NC(=O)Cn2nc(CC)n3c(cc4cc(C)ccc43)c2=O)c1,-3.05% (inactive),–
OCCC(F)(F)C(F)(F)C(F)(F)C(F)(F)C(F)(F)C(F)(F)C(F)(F)C(F)(F)F,-3.95% [at 201 µM] (inactive),–
N#C/C(=C\c1ccc(N2CCOCC2)o1)C(=O)N1CCOCC1,0.512% (inactive),–
Cc1ccc(-c2cn3c(n2)sc2cc(C(=O)NCc4cccs4)ccc23)c(C)c1,4.67% (inactive),–
CCc1c(C(=O)O)c(=O)cnn1-c1ccc(Cl)cc1,-12.7% [at 201 µM] (inactive),–
CCOC(=O)c1cccc(NC(=O)c2cc(S(=O)(=O)N3CCCC(C)C3)cn2C)c1 (stereo unspecified),0.77% (inactive),–
CCOC(=O)c1c(N)sc(C(C)=O)c1C,1.41% (inactive),–
CC(C)(C)c1ccc(NC(=O)NCc2ccco2)cc1,-4.34% (inactive),–
COC(=O)c1ccc(NC(=O)CCc2c(C)nc3c(c(C)nn3-c3ccc(C)cc3)c2C)cc1,-1.65% (inactive),–
Cc1ccc(/C=N/NC(=S)Nc2cccc(S(=O)(=O)N(C)C)c2)o1,-2.71% (inactive),–
Cc1cccc(CSc2nc3ccncc3n2CC(=O)N(C)C2CCCCC2)c1,-0.651% (inactive),–
CCOC(=O)c1scc(-c2ccc(C)cc2)c1S(=O)(=O)Nc1cc(C)ccc1C,-5.89% (inactive),–
Fc1ccc(-c2nn(-c3ccccc3Cl)c3c2cnc2ccccc23)cc1,1.1% (inactive),–

SMILES,"fluorescence change, negative = quenching",Potency
CCOc1cc(C2c3c(-c4ccc(Br)cc4)n[nH]c3C(=O)N2c2ccc(Cl)cc2)ccc1O (stereo unspecified),0.442% (inactive),–
CC(NC(=O)c1cc2c(=O)n3ccccc3nc2n(C(C)C)c1=N)c1ccccc1 (stereo unspecified),-1.91% (inactive),–
CC(=O)N1CCCc2cc(S(=O)(=O)N3CCC(C(=O)NCc4ccc(F)cc4)CC3)ccc21,-33.4% (inactive),–
COCCNc1ncnc2c1c(-c1ccccc1)cn2-c1ccc(C)c(Cl)c1,-0.894% (inactive),–
COc1ccc(CCNC(=O)CCCCn2c(=O)c3ccccc3n(Cc3ccccc3C)c2=O)cc1OC,10.7% (inactive),–
CCC(Sc1nnc(-c2ccc(OC)cc2)c(-c2ccc(OC)cc2)n1)C(=O)NC1CCCCC1 (stereo unspecified),-0.831% (inactive),–
O=[N+]([O-])c1cccc(S(=O)(=O)N2CCCCCC2)c1,-2.2% (inactive),–
Cc1oc2ccc(O)c(CN3CCC(C)CC3)c2c1C(=O)Nc1ccccc1,-29.7% (inactive),–
COc1ccc(-c2nnc(SCC(=O)Nc3ccc(C(C)C)cc3)nc2-c2ccc(OC)c(OC)c2)cc1OC,0.883% (inactive),–
CC(Nc1ccc(-c2nc(-c3ccco3)no2)cc1[N+](=O)[O-])c1ccccc1 (stereo unspecified),-1.44% (inactive),–
Cc1ccc(S(=O)(=O)N2CCCc3cc(NS(=O)(=O)c4cc(C)ccc4C)ccc32)cc1,-1.28% (inactive),–
COC(=O)c1sc(=S)n(-c2ccccc2)c1N,-0.443% (inactive),–
CCCSc1nc2sc3c(c2c(=O)n1-c1cccc(Br)c1)CC(C)(C)OC3,-1.43% (inactive),–
Cn1c(C(=O)Nc2cccc(C(F)(F)F)c2)cc2c(=O)n3ccccc3nc21,–,44.7 µM [quencher] (active)
COc1cccc(CNC(=O)c2ccc3c(c2)N(Cc2ccc(C(F)(F)F)cc2)C(=O)c2ccccc2S3)c1OC,–,31.6 µM [quencher] (active)
Clc1nc(Cl)c(Cl)c(Cl)c1Cl,-4.5% [at 201 µM] (inactive),–
COc1ccccc1NC(=O)CN1C(=O)c2ccccc2Sc2ccc(C(=O)N3CCCC3)cc21,-6.38% (inactive),–
COc1cccc(CNC(=O)Cc2csc3nc(-c4ccccc4)cn23)c1,-5.57% (inactive),–
